Assay results reported in PubChem BioAssay (EPA / NIEHS).
Results filed as inconclusive are left out. The source made the active and inactive calls. Rule for the calls: active = hit-call score of the fitted dose curve at least 0.9, where 1 is the maximum; inconclusive = response in the unintended direction; inactive = score below 0.9.

molecular target: Nuclear receptor subfamily 1 group I member 2 (Homo sapiens) (UniProt O75469); assay: ATG_PXR_TRANS: Attagene TRANS-FACTORIAL HepG2 Assay for human Pregnane X Receptor (PXR) (AID 2283008)
Outline: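 HepG2 transfected (FuGene 6) with GAL4-UAS reporter units + PXR-Gal4 chimera; dosed 24 h. Total RNA → oligo(dT) RT → PCR → 6-FAM primer extension → HpaI cut → CE. Gain-of-signal vs DMSO.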

Chain of Nuclear receptor subfamily 1 group I member 2 (Homo sapiens) (O75469 whole entry, looked up, the tested form may be a part): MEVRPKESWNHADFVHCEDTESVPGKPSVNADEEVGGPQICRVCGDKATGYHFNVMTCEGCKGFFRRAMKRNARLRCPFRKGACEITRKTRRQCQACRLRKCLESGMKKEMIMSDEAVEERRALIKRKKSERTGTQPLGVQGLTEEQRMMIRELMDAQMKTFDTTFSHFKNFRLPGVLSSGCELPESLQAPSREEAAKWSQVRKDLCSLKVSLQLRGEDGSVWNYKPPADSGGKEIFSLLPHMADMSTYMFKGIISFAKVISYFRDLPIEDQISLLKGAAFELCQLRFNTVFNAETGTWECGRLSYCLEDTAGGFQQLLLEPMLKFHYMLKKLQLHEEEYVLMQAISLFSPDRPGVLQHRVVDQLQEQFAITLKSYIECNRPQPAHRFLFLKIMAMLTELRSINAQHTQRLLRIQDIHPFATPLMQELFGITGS

Row | SMILES | outcome | AC50
1 | NCC1CCCC(CN)C1 (configuration not stated) | inactive | –
2 | CCCCC(CC)COC(=O)c1ccc(O)cc1 (configuration not stated) | – | 20.7 µM (active)
3 | CCCCCCCCCCCCN1CCCCCC1=O | – | 1.93 µM (active)
4 | CC(=O)CC(=O)Nc1ccccc1 | inactive | –

molecular target: human Retinoic Acid Receptor gamma (RARg), RARG (gene 5916) (UniProt P13631); assay: ATG_RARg_TRANS: Attagene TRANS-FACTORIAL HepG2 Assay for human Retinoic Acid Receptor gamma (RARg) (AID 2283009)
Outline: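 Transactivation of exogenous RARg-Gal4 fusion measured as reporter transcript induction after 24 h in transfected HepG2 cells. RNA reverse-transcribed, amplified, fluorescently labeled and resolved by capillary electrophoresis; increase relative to DMSO.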

Chain of human Retinoic Acid Receptor gamma (RARg), RARG (gene 5916) (P13631 whole entry, looked up, the tested form may be a part): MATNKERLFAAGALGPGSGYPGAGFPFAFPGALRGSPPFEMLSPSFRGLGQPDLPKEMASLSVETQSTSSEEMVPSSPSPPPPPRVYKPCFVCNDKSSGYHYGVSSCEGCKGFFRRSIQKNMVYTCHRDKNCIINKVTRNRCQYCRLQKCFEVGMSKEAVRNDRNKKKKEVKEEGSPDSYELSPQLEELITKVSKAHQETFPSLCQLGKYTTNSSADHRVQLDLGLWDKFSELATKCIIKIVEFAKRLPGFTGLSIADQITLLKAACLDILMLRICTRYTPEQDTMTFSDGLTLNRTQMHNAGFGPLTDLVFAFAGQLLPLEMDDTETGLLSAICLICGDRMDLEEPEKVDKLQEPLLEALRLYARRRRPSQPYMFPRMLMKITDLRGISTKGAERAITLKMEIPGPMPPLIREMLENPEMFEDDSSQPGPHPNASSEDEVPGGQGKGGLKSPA

Row | SMILES | outcome
5 | CC(C)c1ccccc1O | inactive
6 | O=C1OC(=O)c2c(Br)c(Br)c(Br)c(Br)c21 | inactive
7 | Cc1cc(CCC(=O)OCCOCCOCCOC(=O)CCc2cc(C)c(O)c(C(C)(C)C)c2)cc(C(C)(C)C)c1O | inactive
8 | NCc1ccco1 | inactive
9 | Oc1c(Cl)cc(Cl)c(Cl)c1Cc1c(O)c(Cl)cc(Cl)c1Cl | inactive
10 | Nc1c(Cl)cc(Cl)cc1[N+](=O)[O-] | inactive
11 | O=C1c2ccccc2C(=O)c2c(O)ccc(O)c21 | inactive
12 | CCCCCCCCCCCCN1CCCCCC1=O | inactive
